High-throughput results from PubChem BioAssay.
This is one part of a sample in which hits are shown more often than they occur.
Cycloheximide cs – counter-screen hit for Shiga toxin inhibitors, cycloheximide; max response, %; AID 2314; cell reporter, cycloheximide protein synthesis inhibition counterscreen; 300,000 tested, 12% active; in the data active means max response mostly above about 13%, no sharp cut-off; inactive means mostly below about 14%; further: read at 38.3 µM for the half of the compounds with a filed dose; 0% is about no effect
NS1 inh – influenza NS1 inhibition; Potency, µM (top dose mostly 46.1 µM), without a hit: at the top dose activity, positive = more growth; 270,000 tested, 0.4% active; AID 2326; calls by dose curve; further: potency means the concentration at half of the fitted maximal effect; actives are rising curves; nearly all actives have a fitted effect of over 50% in size
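Growth recovery, yeast-based: influenza A NS1 expressed in S. cerevisiae causes slow growth, and suppressors are detected by OD600. The parent strain without NS1 is used as positive control.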
Shiga toxin inh – inhibitors of Shiga toxin in Vero cells | Vero cells, Shiga toxin protein synthesis inhibition reporter | inhibition, % at 38.7 µM | 290,000 tested, 9.2% active | AID 2315; in the data active means inhibition mostly above about 28%, no sharp cut-off; inactive means mostly below about 43%; further: 0% is about no effect
AmpC inh no detg – AmpC beta-lactamase inhibition without detergent | P00811 | AmpC nitrocefin hydrolysis, absorbance 480 nm, 0.0001% Triton | Potency, µM (top dose mostly 57.1 µM), inactives show at the top dose activity change, negative = inhibition, actives largely listed as inhibitors | 330,000 tested, 0.52% active | AID 485341;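 further: potency means the concentration at half of the fitted maximal effect; plate controls were no compound for no effect and no enzyme for full effect; nearly all actives have a fitted effect of over 20% in size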
Target sequence (P00811 whole entry, looked up): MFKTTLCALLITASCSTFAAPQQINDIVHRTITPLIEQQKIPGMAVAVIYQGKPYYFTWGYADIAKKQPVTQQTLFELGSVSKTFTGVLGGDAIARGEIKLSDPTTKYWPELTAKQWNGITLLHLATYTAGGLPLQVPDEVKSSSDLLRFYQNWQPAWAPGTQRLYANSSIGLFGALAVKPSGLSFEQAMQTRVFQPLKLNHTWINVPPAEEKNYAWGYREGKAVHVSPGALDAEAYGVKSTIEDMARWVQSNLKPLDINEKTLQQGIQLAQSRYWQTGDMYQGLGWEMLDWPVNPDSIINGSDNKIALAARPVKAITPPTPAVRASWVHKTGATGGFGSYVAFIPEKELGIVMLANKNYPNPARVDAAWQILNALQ
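20 mM phosphate pH 7.0 + 0.01% (detergent screen) or 0.0001% Triton X-100; 5.3 nM AmpC reagent; cpd preinc 15 min RT; nitrocefin (800 uM stock) to start; A480 q20 s × 4 min; Activity was normalised to no-enzyme and no-compound control wells.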
AmpC inh detg – blocks E. coli AmpC beta-lactamase in detergent assay | P00811 | AmpC hydrolysis of nitrocefin, absorbance 480 nm, 0.01% Triton | Potency, µM (top dose mostly 114 µM), for inactives: at the highest dose activity change, negative = inhibition, hits mostly inhibitors | 370,000 tested, 0.041% active;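 further: potency means the concentration at half of the fitted maximal effect; 0% = no-compound wells and -100% = no-enzyme wells; nearly all actives have a fitted effect of over 25% in size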
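AmpC (5.3 nM in the dispensed reagent) in 20 mM phosphate pH 7.0 with 0.01% (detergent screen) or 0.0001% Triton X-100 was preincubated with compounds for 15 min at room temperature. Nitrocefin was then added from an 800 uM solution, and hydrolysis was followed at 480 nm.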
Starred values were filed as active, the others as inactive. Unless noted, the call rests on the fitted dose curve; in most records, active means well fitted curve in the direction sought with a large enough effect; inconclusive means small, poorly fitted or top-dose-only effect, or another doubt; inactive means no such curve, though single readings can be large; an effect the other way counts as inactive or inconclusive.

For O=S(=O)(O)C(c1ccccc1)[C@@H](O)c1ccccc1 (stereo partly drawn) the results were NS1 inh 3%.
Screening COc1ccc(CNC(=O)CCn2c(C)csc2=O)cc1 returned AmpC inh no detg -27% and AmpC inh detg 6%.
`Cc1nn(-c2ccc(F)cc2)c(Cl)c1/C=N/NC(=O)c1cccs1` gave Cycloheximide cs 30*, NS1 inh 9%, Shiga toxin inh 59*, AmpC inh no detg 28µM* and AmpC inh detg -1%.
For Cc1ccc(CCC(=O)Nc2ccccc2F)s1 the results were Cycloheximide cs 32*, NS1 inh -7%, Shiga toxin inh 93*, AmpC inh no detg -11% and AmpC inh detg 3%.
Screening Cc1ccc2nc(NC(=O)CNS(=O)(=O)c3ccc(Br)s3)sc2c1 returned Cycloheximide cs 22*, NS1 inh -9%, Shiga toxin inh 15, AmpC inh no detg -52% and AmpC inh detg -14%.
`Cc1cc(N/N=C/c2ccccc2O)c2ccccc2n1` gave Cycloheximide cs 26*, NS1 inh -7%, Shiga toxin inh 45, AmpC inh no detg -10% and AmpC inh detg 1%.
For COc1ccc(N(CC(=O)NCc2ccco2)S(=O)(=O)c2ccccc2)cc1 the results were Cycloheximide cs 15, NS1 inh 0%, Shiga toxin inh 26, AmpC inh no detg -9% and AmpC inh detg 3%.
`COc1ccccc1C(=O)Nc1ccc2c(c1)nc(CCNC(=O)c1ccco1)n2C` gave Cycloheximide cs 6, NS1 inh 6%, Shiga toxin inh 15, AmpC inh no detg -5% and AmpC inh detg -10%.
Screening Cc1cc(C)n(-c2ccc(C(=O)Nc3cccc([N+](=O)[O-])c3)cc2)n1 returned Cycloheximide cs 11, NS1 inh -6%, Shiga toxin inh 26, AmpC inh no detg -21% and AmpC inh detg 3%.
Screening COc1cc(/C=N/n2cnnc2)ccc1OCCOc1ccccc1 returned Cycloheximide cs -4, NS1 inh -13%, Shiga toxin inh -3, AmpC inh no detg 20% and AmpC inh detg 0%.
`O=C(NCCC(=O)N1CCCCCCC1)c1ccc(Br)cc1` gave AmpC inh no detg -7% and AmpC inh detg inconclusive.
O=C(N/N=C/C(Cl)=C/c1ccccc1)c1ccco1 was read as Cycloheximide cs 51*, NS1 inh -46%, Shiga toxin inh 71*, AmpC inh no detg -28% and AmpC inh detg -5%.
For COC(=O)c1sc(NC(=O)CCCn2nc([N+](=O)[O-])cc2C)c(C(=O)OC)c1C the results were Cycloheximide cs -1, NS1 inh 5%, Shiga toxin inh -11, AmpC inh no detg -19% and AmpC inh detg -8%.
For Cc1ccc(CNC(=O)CSc2ncn[nH]2)cc1 the results were Cycloheximide cs 8, NS1 inh 2%, Shiga toxin inh 11, AmpC inh no detg -4% and AmpC inh detg 2%.
CSc1nc2c(c(=O)[nH]1)C(c1cccc(F)c1F)CC(=O)N2 (stereo not drawn) was read as AmpC inh detg 7%.
Cc1ccccc1OCC(=O)Nc1ccc2c(c1)OCO2 was read as Cycloheximide cs 32*, NS1 inh -11%, Shiga toxin inh 157*, AmpC inh no detg -26% and AmpC inh detg 4%.
CC(=O)Nc1c(C)nn(-c2ccccc2)c1N1CCC(C(=O)Nc2cccc(C(F)(F)F)c2)CC1 was read as AmpC inh detg 8%.
For COc1ccc(N/N=C(/C)c2cnnc(-c3ccccc3)n2)cc1 the results were Cycloheximide cs 2, NS1 inh -19%, Shiga toxin inh 30, AmpC inh no detg -48% and AmpC inh detg -7%.
COC(=O)c1sc(NC(=O)c2cc(C)on2)nc1C was read as Cycloheximide cs 27*, NS1 inh -60%, Shiga toxin inh 36*, AmpC inh no detg -13% and AmpC inh detg inconclusive.
CC(C)(C)[C@@H]1CCC(=O)N(CC[C@H](N=[N+]=[N-])c2ccccc2)CC1 was read as Cycloheximide cs 13*, NS1 inh -91%, Shiga toxin inh 33*, AmpC inh no detg 61% and AmpC inh detg inconclusive.
For CC1=C(c2ccc(C)c(C)c2)S(=O)(=O)N=C1N1CCC(C(=O)N2CCCCC2)CC1 the results were AmpC inh detg -5%.
`O=C(O)C1CCCCC1C(=O)NCCc1ccc(F)cc1` (stereo not drawn) gave Cycloheximide cs -2, NS1 inh 4%, Shiga toxin inh -4, AmpC inh no detg 4% and AmpC inh detg 2%.
For CC(C)(C)CC(=O)NC1CC(=O)N(c2ccc3c(c2)OCCO3)C1 (stereo not drawn) the results were AmpC inh detg 3%.
`COC(=O)c1cc(OC)c(OC)cc1NC(=O)c1ccc(C)o1` gave Cycloheximide cs 6, NS1 inh -2%, Shiga toxin inh -15, AmpC inh no detg 39% and AmpC inh detg inconclusive.
O=C(Cc1c(F)cccc1Cl)OCC(=O)N1CCN(c2ccccc2)CC1 was read as AmpC inh no detg -6%.
For CN1CCN(S(=O)(=O)c2ccc(NC(=S)NC(=O)c3ccccc3)cc2)CC1 the results were Cycloheximide cs 21*, NS1 inh -5%, Shiga toxin inh 36, AmpC inh no detg 17% and AmpC inh detg inconclusive.
O=C(CSc1ccccc1)Nc1ccc2c(c1)OCO2 was read as Cycloheximide cs 47*, NS1 inh -14%, Shiga toxin inh 65*, AmpC inh no detg -24% and AmpC inh detg -6%.
`O=C(Nc1cccc(F)c1)c1c(O)c2ccccc2[nH]c1=O` gave Cycloheximide cs 23*, NS1 inh 20%, AmpC inh no detg -14% and AmpC inh detg 0%.
Screening O=C(c1cc2cc(Cl)ccc2[nH]1)N1CCN(c2ccc(F)cc2)CC1 returned Cycloheximide cs -5, NS1 inh -3%, Shiga toxin inh -3, AmpC inh no detg -46% and AmpC inh detg -12%.
Screening CC(=O)c1cccc(NC(=O)CSc2nnc3ccc(-c4ccc(Cl)cc4)nn23)c1 returned AmpC inh detg 0%.
For CCOC(=O)c1c(NC(=O)Nc2ccc(Cl)cc2)sc(C)c1C the results were Cycloheximide cs -5, NS1 inh 2%, Shiga toxin inh -3, AmpC inh no detg -22% and AmpC inh detg -1%.
Screening COCC(=O)n1nc(-c2ccccc2)nc1NCc1ccccc1 returned Cycloheximide cs 25*, NS1 inh -2%, Shiga toxin inh 63, AmpC inh no detg -43% and AmpC inh detg -1%.
COc1cc(/C=N/NC(=O)C2=NNC(=O)C2C)ccc1O (stereo not drawn) was read as Cycloheximide cs 27*, NS1 inh inconclusive, Shiga toxin inh 48, AmpC inh no detg 5% and AmpC inh detg 8%.
`O=S(=O)(c1ccc(-c2cc(C(F)(F)F)on2)s1)N1CCN(c2cccc(Cl)c2)CC1` gave AmpC inh detg 4%.
For Cc1ccc2c(c1)c1c(n2C)-c2[nH]ncc2CC1 the results were Cycloheximide cs 15*, NS1 inh -5%, Shiga toxin inh 78*, AmpC inh no detg -4% and AmpC inh detg inconclusive.
